Data: the supplement of paper PMC10849652
About 7,900 targets were measured; listed, in parts, are those with a hit and a random draw of the rest. About 0.6% of all pairs of compound and target were hits. Unmarked numbers belong to inactive results.

Experiments:
Assay in all cases: log2 fold change, soluble protein after heating vs DMSO (PISA); higher = thermal stabilisation; K562 cells, 10 uM, 30 min; active = over 0.2 and 3.5 SD of the protein, either way, in both replicates (recomputed)
[1] = compound: CC[C@@H]1C(=O)N(C)c2cnc(Nc3ccc(C(=O)NC4CCN(C)CC4)cc3OC)nc2N1C1CCCC1
Summary of the method: (§1)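 K562 cells at 2×10^6 cells/mL were exposed to 10 μM compound for 30 min, then aliquots were heated for 3 min across 48°C-58°C, pooled, and extracted in PBS containing 0.5% NP-40 at 4°C. The supernatant after 21,000xg for 90 min was taken as soluble protein and measured by TMTpro 16plex LC-MS/MS with channel sums equalised. Thermal stability is reported relative to control samples, with values from duplicates. Fold changes are given on a log2 scale.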

volasertib = compound: CC[C@@H]1C(=O)N(C)c2cnc(Nc3ccc(C(=O)N[C@H]4CC[C@H](N5CCN(CC6CC6)CC5)CC4)cc3OC)nc2N1C(C)C [volasertib]
Summary of the method: as §1

[2] = compound: CC[C@H](C)N1C=C(C2=C(C=C(C=C21)C3=CN=C(C=C3)N4CCNCC4)C(=O)NCC5=C(C=C(NC5=O)C)C)C
Summary of the method: as §1

epoxomicin = compound: CC[C@H](C)[C@@H](C(=O)N[C@@H]([C@@H](C)O)C(=O)N[C@@H](CC(C)C)C(=O)[C@]1(CO1)C)NC(=O)[C@H]([C@@H](C)CC)N(C)C(=O)C [epoxomicin]
Summary of the method: as §1

[3] = compound: CCn1c(C(=O)N(C2CC2)C2CC2)cc2c3c(ncn3C)c(Nc3cc(C)n(C)n3)nc21
Summary of the method: as §1

[4] = compound: CCn1cc(-c2ccnc3[nH]c(-c4cccc(CN(C)C)c4)cc23)c(-c2ccc(NC(=O)N(C)C)cc2)n1
Summary of the method: as §1

[5] = compound: CN(C)CC(=O)Nc1ccc2[nH]c(=O)c3ccccc3c2c1
Summary of the method: as §1

rosiglitazone = compound: CN(CCOC1=CC=C(C=C1)C[C@H]2C(=O)NC(=O)S2)C3=CC=CC=N3 (racemic) [rosiglitazone]
Summary of the method: as §1

[6] = compound: CN1C2=C(C3=C1C(=O)N(N=C3)CC4=CC(=CC=C4)N)SC(=C2)S(=O)C
Summary of the method: as §1

[7] = compound: CN1CCC(CNc2ccc3ncc(-c4cccc(OC(F)(F)F)c4)n3n2)CC1
Summary of the method: as §1

saracatinib = compound: CN1CCN(CCOc2cc(OC3CCOCC3)c3c(Nc4c(Cl)ccc5c4OCO5)ncnc3c2)CC1 [saracatinib]
Summary of the method: as §1

sotrastaurin = compound: CN1CCN(c2nc(C3=C(c4c[nH]c5ccccc45)C(=O)NC3=O)c3ccccc3n2)CC1 [sotrastaurin]
Summary of the method: as §1

alvocidib = compound: CN1CC[C@H](c2c(O)cc(O)c3c(=O)cc(-c4ccccc4Cl)oc23)[C@H](O)C1 [alvocidib]
Summary of the method: as §1

Tubastatin A = compound: CN1CCc2c(c3ccccc3n2Cc2ccc(C(=O)NO)cc2)C1 [Tubastatin A]
Summary of the method: as §1

[8] = compound: CNC(=O)C1=CC=CC=C1NC2=NC(=NC=C2Cl)NC3=C(C=C(C=C3)N4CCOCC4)OC
Summary of the method: as §1

defactinib = compound: CNC(=O)c1ccc(Nc2ncc(C(F)(F)F)c(NCc3nccnc3N(C)S(C)(=O)=O)n2)cc1 [defactinib]
Summary of the method: as §1

rucaparib = compound: CNCc1ccc(-c2[nH]c3cc(F)cc4c3c2CCNC4=O)cc1 [rucaparib]
Summary of the method: as §1

[9] = compound: CNc1nc(-c2ccc3c(N)n[nH]c3c2)cc(N2C[C@@H](C(=O)NC3CCCCC3)CC[C@H]2C)n1
Summary of the method: as §1

encorafenib = compound: COC(=O)N[C@@H](C)CNc1nccc(-c2cn(C(C)C)nc2-c2cc(Cl)cc(NS(C)(=O)=O)c2F)n1 [encorafenib]
Summary of the method: as §1

[10] = compound: COC(=O)[C@H](CCSC)NC(=O)C1=C(C=C(C=C1)NC[C@H](CS)N)C2=CC=CC=C2
Summary of the method: as §1

FAM177A1 isoform 2 (UniProt Q8N128)
Sequence of UniProt Q8N128 (Q8N128 whole entry, looked up): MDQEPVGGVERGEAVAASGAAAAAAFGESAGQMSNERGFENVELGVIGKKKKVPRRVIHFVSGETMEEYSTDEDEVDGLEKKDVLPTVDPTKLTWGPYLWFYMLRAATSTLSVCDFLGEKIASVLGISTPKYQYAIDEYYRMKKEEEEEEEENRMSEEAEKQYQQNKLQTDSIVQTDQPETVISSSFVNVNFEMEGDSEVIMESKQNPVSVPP
log2 fold change [1]: -0.039 | log2 fold change (volasertib): -0.108 | log2 fold change [2]: 0.006 | log2 fold change (epoxomicin): 0.045 | log2 fold change [3]: -0.001 | log2 fold change [4]: 0.045 | log2 fold change [5]: -0.012 | log2 fold change (rosiglitazone): 0.012 | log2 fold change [6]: -0.023 | log2 fold change [7]: -0.259 (active) | log2 fold change (saracatinib): 0.092 | log2 fold change (sotrastaurin): -0.021 | log2 fold change (alvocidib): -0.011 | log2 fold change (Tubastatin A): 0.045 | log2 fold change [8]: -0.094 | log2 fold change (defactinib): -0.054 | log2 fold change (rucaparib): 0.001 | log2 fold change [9]: -0.042 | log2 fold change (encorafenib): -0.029 | log2 fold change [10]: -0.065

DNAH5 (UniProt Q8TE73)
log2 fold change [1]: 0.042 | log2 fold change (volasertib): 0.01 | log2 fold change [2]: -0.079 | log2 fold change (epoxomicin): -0.052 | log2 fold change [3]: -0.015 | log2 fold change [4]: -0.009 | log2 fold change [5]: -0.031 | log2 fold change (rosiglitazone): -0.044 | log2 fold change [6]: 0.029 | log2 fold change [7]: 0.03 | log2 fold change (saracatinib): 0.058 | log2 fold change (sotrastaurin): 0.017 | log2 fold change (alvocidib): 0.044 | log2 fold change (Tubastatin A): 0.058 | log2 fold change [8]: -0.057 | log2 fold change (defactinib): 0.015 | log2 fold change (rucaparib): -0.071 | log2 fold change [9]: -0.099 | log2 fold change (encorafenib): -0.006 | log2 fold change [10]: -0.072

EHBP1L1 (UniProt Q8N3D4)
Sequence of UniProt Q8N3D4 (Q8N3D4 whole entry, looked up): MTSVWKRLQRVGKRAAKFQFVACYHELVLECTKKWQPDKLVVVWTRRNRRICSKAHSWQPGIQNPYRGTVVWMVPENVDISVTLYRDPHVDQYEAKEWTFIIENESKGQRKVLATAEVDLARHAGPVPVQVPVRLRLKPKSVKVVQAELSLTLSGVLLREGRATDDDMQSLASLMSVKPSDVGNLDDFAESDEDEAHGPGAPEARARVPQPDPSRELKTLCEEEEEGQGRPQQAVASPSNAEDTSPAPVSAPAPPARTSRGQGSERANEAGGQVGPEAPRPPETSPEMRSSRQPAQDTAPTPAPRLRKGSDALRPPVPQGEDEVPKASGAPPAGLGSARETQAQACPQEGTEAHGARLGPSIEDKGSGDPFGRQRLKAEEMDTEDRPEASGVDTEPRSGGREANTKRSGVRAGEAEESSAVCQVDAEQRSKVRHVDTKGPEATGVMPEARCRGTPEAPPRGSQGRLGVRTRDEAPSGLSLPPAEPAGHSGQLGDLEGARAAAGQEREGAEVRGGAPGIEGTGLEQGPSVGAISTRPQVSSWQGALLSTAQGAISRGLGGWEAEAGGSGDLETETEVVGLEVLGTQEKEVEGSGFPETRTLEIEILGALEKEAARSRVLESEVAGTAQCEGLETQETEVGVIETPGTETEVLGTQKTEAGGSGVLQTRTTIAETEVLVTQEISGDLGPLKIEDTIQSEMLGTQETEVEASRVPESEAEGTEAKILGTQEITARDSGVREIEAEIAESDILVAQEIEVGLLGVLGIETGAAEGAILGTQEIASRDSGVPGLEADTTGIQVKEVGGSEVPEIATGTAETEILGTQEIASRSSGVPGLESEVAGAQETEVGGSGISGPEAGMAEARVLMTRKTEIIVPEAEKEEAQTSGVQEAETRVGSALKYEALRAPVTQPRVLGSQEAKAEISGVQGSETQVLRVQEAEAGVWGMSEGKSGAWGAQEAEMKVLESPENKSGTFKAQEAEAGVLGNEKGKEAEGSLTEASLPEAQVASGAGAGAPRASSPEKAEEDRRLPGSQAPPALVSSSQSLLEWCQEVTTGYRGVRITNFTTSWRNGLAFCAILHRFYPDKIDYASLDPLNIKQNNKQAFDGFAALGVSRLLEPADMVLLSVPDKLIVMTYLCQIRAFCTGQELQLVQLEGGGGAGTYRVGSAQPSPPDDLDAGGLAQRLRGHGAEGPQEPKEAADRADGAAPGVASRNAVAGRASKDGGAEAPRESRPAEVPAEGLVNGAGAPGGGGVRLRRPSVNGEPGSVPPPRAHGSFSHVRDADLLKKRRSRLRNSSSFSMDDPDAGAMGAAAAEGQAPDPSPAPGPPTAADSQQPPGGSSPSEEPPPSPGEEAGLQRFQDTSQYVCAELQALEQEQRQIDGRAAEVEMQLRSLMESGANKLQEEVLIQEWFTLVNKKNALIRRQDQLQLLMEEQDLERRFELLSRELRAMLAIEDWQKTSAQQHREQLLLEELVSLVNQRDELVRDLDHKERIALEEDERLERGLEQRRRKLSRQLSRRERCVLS
log2 fold change [1]: -0.035 | log2 fold change (volasertib): -0.307 (active) | log2 fold change [2]: 0.091 | log2 fold change (epoxomicin): 0.072 | log2 fold change [3]: 0.012 | log2 fold change [4]: -0.055 | log2 fold change [5]: 0.029 | log2 fold change (rosiglitazone): 0.094 | log2 fold change [6]: 0.077 | log2 fold change [7]: 0.101 | log2 fold change (saracatinib): -0.065 | log2 fold change (sotrastaurin): -0.082 | log2 fold change (alvocidib): -0.049 | log2 fold change (Tubastatin A): 0.098 | log2 fold change [8]: -0.002 | log2 fold change (defactinib): -0.089 | log2 fold change (rucaparib): 0.1 | log2 fold change [9]: -0.008 | log2 fold change (encorafenib): 0.127 | log2 fold change [10]: -0.017

DTWD2 (UniProt Q8NBA8)
Sequence of UniProt Q8NBA8 (Q8NBA8 whole entry, looked up): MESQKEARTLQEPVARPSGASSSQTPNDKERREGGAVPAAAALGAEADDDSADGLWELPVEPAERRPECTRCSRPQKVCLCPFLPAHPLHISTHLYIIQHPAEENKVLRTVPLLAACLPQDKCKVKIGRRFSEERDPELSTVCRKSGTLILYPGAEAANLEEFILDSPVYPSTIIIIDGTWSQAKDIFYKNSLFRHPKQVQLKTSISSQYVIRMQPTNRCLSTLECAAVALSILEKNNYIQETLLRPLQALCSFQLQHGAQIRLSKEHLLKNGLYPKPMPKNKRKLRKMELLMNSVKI
log2 fold change [1]: -0.047 | log2 fold change (volasertib): -0.048 | log2 fold change [2]: 0.057 | log2 fold change (epoxomicin): -0.015 | log2 fold change [3]: 0.057 | log2 fold change [4]: -0.018 | log2 fold change [5]: -0.106 | log2 fold change (rosiglitazone): 0.005 | log2 fold change [6]: -0.066 | log2 fold change [7]: 0.035 | log2 fold change (saracatinib): -0.032 | log2 fold change (sotrastaurin): -0.228 | log2 fold change (alvocidib): 0.059 | log2 fold change (Tubastatin A): -0.029 | log2 fold change [8]: 0.111 | log2 fold change (defactinib): -0.022 | log2 fold change (rucaparib): 0.05 | log2 fold change [9]: 0.04 | log2 fold change (encorafenib): 0.002 | log2 fold change [10]: -0.032

CTSV (UniProt O60911)
Sequence of UniProt O60911 (O60911 whole entry, looked up): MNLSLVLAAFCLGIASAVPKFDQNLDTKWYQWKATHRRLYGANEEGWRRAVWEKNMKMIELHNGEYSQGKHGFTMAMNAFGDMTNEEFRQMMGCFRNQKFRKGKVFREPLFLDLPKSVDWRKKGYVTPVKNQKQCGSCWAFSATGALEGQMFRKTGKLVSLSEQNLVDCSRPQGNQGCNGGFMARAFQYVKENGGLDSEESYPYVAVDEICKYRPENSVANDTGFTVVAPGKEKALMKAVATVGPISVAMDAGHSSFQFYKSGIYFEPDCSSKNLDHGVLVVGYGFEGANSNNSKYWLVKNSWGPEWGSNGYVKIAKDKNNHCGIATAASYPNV
log2 fold change [1]: -0.719 (active) | log2 fold change (volasertib): -0.993 (active) | log2 fold change [2]: -0.054 | log2 fold change (epoxomicin): -0.007 | log2 fold change [3]: 0.033 | log2 fold change [4]: 0.084 | log2 fold change [5]: 0.012 | log2 fold change (rosiglitazone): -0.013 | log2 fold change [6]: -0.081 | log2 fold change [7]: -1.29 (active) | log2 fold change (saracatinib): -0.049 | log2 fold change (sotrastaurin): 0.195 | log2 fold change (alvocidib): 0.012 | log2 fold change (Tubastatin A): 0.016 | log2 fold change [8]: 0.048 | log2 fold change (defactinib): 0.011 | log2 fold change (rucaparib): -0.056 | log2 fold change [9]: 0.062 | log2 fold change (encorafenib): 0 | log2 fold change [10]: 0.02

CUEDC2 (UniProt Q9H467)
Sequence of UniProt Q9H467 (Q9H467 whole entry, looked up): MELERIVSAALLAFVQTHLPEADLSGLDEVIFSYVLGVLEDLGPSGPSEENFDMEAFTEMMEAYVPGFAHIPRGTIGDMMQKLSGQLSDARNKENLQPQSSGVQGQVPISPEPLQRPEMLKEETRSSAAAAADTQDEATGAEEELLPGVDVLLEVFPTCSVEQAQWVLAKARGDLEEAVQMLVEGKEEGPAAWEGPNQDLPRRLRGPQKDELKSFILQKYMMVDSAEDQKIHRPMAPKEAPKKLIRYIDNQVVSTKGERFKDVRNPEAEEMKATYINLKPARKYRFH
log2 fold change [1]: -0.044 | log2 fold change (volasertib): -0.133 | log2 fold change [2]: 0.033 | log2 fold change (epoxomicin): 0.118 | log2 fold change [3]: -0.01 | log2 fold change [4]: -0.001 | log2 fold change [5]: -0.01 | log2 fold change (rosiglitazone): 0.105 | log2 fold change [6]: -0.038 | log2 fold change [7]: -0.067 | log2 fold change (saracatinib): -0.003 | log2 fold change (sotrastaurin): -0.045 | log2 fold change (alvocidib): -0.089 | log2 fold change (Tubastatin A): 0.197 | log2 fold change [8]: -0.036 | log2 fold change (defactinib): -0.067 | log2 fold change (rucaparib): -0.033 | log2 fold change [9]: -0.338 (active) | log2 fold change (encorafenib): 0.071 | log2 fold change [10]: 0.016

EEA1 (UniProt Q15075)
Sequence of UniProt Q15075 (Q15075 whole entry, looked up): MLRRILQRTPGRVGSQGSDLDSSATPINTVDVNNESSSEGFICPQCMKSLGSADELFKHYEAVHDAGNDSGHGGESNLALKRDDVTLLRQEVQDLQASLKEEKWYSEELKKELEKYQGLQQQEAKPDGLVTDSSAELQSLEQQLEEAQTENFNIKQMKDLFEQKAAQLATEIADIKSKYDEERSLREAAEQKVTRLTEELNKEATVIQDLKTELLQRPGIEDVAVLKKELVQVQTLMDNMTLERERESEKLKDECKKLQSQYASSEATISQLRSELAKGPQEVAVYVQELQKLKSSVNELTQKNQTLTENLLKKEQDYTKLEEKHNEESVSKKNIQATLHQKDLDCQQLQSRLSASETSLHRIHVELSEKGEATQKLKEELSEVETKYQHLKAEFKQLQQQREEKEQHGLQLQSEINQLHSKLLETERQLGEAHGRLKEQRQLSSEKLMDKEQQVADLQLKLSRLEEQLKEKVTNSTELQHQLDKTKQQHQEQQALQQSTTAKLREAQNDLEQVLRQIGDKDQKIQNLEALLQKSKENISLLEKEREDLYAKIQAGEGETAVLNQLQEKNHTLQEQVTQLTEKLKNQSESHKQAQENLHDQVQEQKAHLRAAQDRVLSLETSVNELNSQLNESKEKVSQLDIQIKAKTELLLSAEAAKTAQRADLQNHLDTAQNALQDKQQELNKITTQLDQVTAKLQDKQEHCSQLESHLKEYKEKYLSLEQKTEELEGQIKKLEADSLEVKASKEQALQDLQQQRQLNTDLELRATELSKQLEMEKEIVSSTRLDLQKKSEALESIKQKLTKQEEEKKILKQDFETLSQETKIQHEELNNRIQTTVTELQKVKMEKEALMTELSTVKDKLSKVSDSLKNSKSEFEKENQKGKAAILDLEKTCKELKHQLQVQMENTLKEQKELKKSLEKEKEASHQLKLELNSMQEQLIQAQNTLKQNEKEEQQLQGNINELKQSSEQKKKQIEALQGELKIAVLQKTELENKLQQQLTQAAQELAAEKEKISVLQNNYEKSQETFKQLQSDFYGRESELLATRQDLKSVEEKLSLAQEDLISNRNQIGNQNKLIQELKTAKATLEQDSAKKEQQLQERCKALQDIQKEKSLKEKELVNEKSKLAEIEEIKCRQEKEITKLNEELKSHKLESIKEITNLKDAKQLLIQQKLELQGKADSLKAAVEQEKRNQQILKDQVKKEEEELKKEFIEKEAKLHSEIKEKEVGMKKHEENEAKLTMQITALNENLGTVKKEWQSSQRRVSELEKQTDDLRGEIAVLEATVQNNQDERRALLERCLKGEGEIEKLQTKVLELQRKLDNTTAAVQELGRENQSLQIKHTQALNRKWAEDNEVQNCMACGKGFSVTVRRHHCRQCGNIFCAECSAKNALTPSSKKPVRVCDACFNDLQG
log2 fold change [1]: 0.036 | log2 fold change (volasertib): 0.031 | log2 fold change [2]: -0.024 | log2 fold change (epoxomicin): 0.017 | log2 fold change [3]: -0.002 | log2 fold change [4]: 0.019 | log2 fold change [5]: -0.038 | log2 fold change (rosiglitazone): -0.014 | log2 fold change [6]: -0.023 | log2 fold change [7]: 0.001 | log2 fold change (saracatinib): 0.07 | log2 fold change (sotrastaurin): 0.013 | log2 fold change (alvocidib): 0.013 | log2 fold change (Tubastatin A): -0.014 | log2 fold change [8]: -0.014 | log2 fold change (defactinib): -0.033 | log2 fold change (rucaparib): -0.035 | log2 fold change [9]: -0.026 | log2 fold change (encorafenib): -0.047 | log2 fold change [10]: 0.007

EMD (UniProt P50402)
Sequence of UniProt P50402 (P50402 whole entry, looked up): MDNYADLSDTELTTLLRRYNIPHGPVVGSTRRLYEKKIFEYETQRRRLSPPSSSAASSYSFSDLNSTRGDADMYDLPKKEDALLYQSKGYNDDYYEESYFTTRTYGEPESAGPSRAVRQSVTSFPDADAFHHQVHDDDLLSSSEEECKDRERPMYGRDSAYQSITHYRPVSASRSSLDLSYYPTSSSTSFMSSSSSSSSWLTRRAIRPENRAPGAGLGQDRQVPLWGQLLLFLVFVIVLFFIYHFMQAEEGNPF
log2 fold change [1]: -0.127 | log2 fold change (volasertib): -0.273 (active) | log2 fold change [2]: 0 | log2 fold change (epoxomicin): -0.065 | log2 fold change [3]: -0.004 | log2 fold change [4]: 0 | log2 fold change [5]: -0.018 | log2 fold change (rosiglitazone): -0.054 | log2 fold change [6]: 0.003 | log2 fold change [7]: -0.078 | log2 fold change (saracatinib): 0.011 | log2 fold change (sotrastaurin): 0.063 | log2 fold change (alvocidib): -0.043 | log2 fold change (Tubastatin A): -0.028 | log2 fold change [8]: -0.046 | log2 fold change (defactinib): -0.027 | log2 fold change (rucaparib): 0.008 | log2 fold change [9]: -0.064 | log2 fold change (encorafenib): -0.056 | log2 fold change [10]: 0.032
